How the values were obtained:
[1] = target: Ribosomal protein S6 kinase alpha-6 (Homo sapiens) (UniProt Q9UK32); conditions: at 1 µM;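 also: each value is a mean inhibition of RSK4 from a GSK PKIS panel screen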
[2] = target: T1, Serine/threonine-protein kinase Sgk1 (Homo sapiens) (UniProt O00141); conditions: at 0.1 µM
T1 sequence (whole entry): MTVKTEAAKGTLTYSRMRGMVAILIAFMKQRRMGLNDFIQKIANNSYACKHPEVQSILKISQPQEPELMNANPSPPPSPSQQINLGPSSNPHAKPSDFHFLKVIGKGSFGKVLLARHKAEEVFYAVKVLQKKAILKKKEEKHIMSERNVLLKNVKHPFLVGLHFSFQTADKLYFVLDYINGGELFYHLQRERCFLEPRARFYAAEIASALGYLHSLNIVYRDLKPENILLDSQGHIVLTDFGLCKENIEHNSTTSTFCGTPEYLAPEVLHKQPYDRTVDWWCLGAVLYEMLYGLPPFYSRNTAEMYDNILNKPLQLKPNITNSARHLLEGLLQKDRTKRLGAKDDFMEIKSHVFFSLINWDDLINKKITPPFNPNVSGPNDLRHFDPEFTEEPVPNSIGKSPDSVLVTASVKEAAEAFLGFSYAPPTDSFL

[3] = target: T1, Serine/threonine-protein kinase Sgk1 (Homo sapiens); conditions: at 1 µM
[4] = target: T2, Serine/threonine-protein kinase Sgk2 (Homo sapiens) (UniProt Q9HBY8); conditions: at 0.1 µM
T2 sequence (whole entry): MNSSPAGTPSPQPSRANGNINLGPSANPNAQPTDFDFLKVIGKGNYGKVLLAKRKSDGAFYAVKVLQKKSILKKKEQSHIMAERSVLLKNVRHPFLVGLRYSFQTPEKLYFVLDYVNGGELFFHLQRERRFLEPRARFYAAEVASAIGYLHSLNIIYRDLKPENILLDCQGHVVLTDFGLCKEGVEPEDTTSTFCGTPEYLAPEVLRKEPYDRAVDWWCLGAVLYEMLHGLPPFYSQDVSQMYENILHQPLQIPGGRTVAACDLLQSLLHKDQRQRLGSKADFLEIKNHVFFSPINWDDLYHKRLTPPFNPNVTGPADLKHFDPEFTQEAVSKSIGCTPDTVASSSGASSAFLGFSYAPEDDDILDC

[5] = target: T2, Serine/threonine-protein kinase Sgk2 (Homo sapiens); conditions: at 1 µM
[6] = target: T3, Serine/threonine-protein kinase Sgk3 (Homo sapiens) (UniProt Q96BR1); conditions: at 0.1 µM
T3 sequence (whole entry): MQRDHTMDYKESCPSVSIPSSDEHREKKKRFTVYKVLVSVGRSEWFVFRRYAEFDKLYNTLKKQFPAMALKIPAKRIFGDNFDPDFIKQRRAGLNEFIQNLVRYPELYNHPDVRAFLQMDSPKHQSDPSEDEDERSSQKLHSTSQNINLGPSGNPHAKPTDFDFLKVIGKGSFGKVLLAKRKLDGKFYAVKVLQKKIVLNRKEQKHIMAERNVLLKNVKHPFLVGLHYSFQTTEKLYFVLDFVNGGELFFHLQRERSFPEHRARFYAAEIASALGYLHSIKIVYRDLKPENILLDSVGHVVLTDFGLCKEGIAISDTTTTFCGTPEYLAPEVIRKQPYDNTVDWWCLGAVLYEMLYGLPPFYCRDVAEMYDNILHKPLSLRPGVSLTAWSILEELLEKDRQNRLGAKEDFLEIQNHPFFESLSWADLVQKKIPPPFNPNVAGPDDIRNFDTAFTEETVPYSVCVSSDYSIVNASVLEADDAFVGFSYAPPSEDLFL

[7] = target: T3, Serine/threonine-protein kinase Sgk3 (Homo sapiens); conditions: at 1 µM
[8] = target: 5'-AMP-activated protein kinase catalytic subunit alpha-1 (Homo sapiens) (UniProt Q13131); conditions: at 0.1 µM
[9] = target: 5'-AMP-activated protein kinase catalytic subunit alpha-1 (Homo sapiens) (UniProt Q13131); conditions: at 1 µM
[10] = target: 5'-AMP-activated protein kinase catalytic subunit alpha-2 (Homo sapiens) (UniProt P54646); conditions: at 0.1 µM
[11] = target: 5'-AMP-activated protein kinase catalytic subunit alpha-2 (Homo sapiens) (UniProt P54646); conditions: at 1 µM
[12] = target: T4, NUAK family SNF1-like kinase 1 (Homo sapiens) (UniProt O60285); conditions: at 0.1 µM
T4 sequence (whole entry): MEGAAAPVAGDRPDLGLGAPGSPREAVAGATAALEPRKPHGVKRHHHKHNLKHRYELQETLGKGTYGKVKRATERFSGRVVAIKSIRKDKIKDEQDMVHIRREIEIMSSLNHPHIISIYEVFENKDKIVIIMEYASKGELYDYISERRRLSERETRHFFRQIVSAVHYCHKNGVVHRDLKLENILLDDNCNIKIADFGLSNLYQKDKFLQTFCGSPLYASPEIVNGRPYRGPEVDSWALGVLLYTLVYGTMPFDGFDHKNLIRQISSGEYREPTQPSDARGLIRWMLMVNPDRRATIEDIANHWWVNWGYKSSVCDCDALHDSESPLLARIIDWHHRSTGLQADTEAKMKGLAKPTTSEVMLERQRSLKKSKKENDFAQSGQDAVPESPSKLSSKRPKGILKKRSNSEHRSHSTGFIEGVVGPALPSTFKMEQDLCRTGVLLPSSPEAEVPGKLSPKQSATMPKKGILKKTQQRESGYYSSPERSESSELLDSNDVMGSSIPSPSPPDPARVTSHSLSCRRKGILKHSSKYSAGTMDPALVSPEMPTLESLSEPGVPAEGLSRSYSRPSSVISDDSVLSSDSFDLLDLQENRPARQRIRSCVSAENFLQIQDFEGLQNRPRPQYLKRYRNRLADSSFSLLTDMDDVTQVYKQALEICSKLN

[13] = target: T4, NUAK family SNF1-like kinase 1 (Homo sapiens); conditions: at 1 µM
[14] = target: T5, Serine/threonine-protein kinase BRSK1 (Homo sapiens) (UniProt Q8TDC3); conditions: at 0.1 µM
T5 sequence (whole entry): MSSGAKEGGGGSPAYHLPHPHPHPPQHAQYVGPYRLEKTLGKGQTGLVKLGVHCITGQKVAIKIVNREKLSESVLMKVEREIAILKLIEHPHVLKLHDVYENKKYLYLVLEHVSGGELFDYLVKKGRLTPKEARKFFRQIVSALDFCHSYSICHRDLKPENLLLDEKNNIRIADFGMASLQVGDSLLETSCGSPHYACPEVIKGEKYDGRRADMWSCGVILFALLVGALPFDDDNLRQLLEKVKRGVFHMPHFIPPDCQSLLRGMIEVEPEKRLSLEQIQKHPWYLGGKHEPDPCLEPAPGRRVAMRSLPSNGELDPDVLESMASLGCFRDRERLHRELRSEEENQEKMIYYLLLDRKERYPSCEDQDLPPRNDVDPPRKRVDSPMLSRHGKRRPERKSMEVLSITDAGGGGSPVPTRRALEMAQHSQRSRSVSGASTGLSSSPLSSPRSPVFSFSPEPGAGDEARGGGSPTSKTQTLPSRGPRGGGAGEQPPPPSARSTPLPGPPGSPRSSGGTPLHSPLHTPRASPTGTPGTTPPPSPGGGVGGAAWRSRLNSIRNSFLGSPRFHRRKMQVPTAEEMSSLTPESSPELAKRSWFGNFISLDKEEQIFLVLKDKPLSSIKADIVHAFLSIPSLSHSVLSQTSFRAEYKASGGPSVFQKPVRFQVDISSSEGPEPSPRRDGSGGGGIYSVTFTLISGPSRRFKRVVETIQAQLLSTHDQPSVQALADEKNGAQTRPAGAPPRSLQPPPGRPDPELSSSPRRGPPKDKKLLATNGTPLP

[15] = target: T5, Serine/threonine-protein kinase BRSK1 (Homo sapiens); conditions: at 1 µM
[16] = target: T6, Serine/threonine-protein kinase BRSK2 (Homo sapiens) (UniProt Q8IWQ3); conditions: at 0.1 µM
T6 sequence (whole entry): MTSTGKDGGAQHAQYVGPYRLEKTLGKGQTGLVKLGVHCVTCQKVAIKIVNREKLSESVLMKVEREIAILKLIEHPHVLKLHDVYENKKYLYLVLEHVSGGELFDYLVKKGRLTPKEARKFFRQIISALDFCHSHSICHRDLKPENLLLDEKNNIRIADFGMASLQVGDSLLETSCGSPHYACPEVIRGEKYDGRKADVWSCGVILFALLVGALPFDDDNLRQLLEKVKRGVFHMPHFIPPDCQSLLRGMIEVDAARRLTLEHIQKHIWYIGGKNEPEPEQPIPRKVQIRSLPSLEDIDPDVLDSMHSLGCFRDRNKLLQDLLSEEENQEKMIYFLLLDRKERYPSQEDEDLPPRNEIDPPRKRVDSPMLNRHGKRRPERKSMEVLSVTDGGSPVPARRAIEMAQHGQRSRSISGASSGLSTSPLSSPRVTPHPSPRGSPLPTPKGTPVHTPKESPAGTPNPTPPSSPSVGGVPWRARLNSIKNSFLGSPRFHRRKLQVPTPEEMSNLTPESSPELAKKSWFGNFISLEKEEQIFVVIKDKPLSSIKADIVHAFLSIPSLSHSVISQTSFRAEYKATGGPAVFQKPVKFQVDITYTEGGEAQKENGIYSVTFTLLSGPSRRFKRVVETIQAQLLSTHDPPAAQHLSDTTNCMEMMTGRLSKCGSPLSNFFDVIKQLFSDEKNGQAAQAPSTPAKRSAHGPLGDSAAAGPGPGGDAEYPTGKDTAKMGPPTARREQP

[17] = target: T6, Serine/threonine-protein kinase BRSK2 (Homo sapiens); conditions: at 1 µM
[18] = target: Calcium/calmodulin-dependent protein kinase type 1D (Homo sapiens) (UniProt Q8IU85); conditions: at 0.1 µM
[19] = target: Calcium/calmodulin-dependent protein kinase type 1D (Homo sapiens) (UniProt Q8IU85); conditions: at 1 µM
[20] = target: Calcium/calmodulin-dependent protein kinase type II subunit alpha (Homo sapiens) (UniProt Q9UQM7); conditions: at 0.1 µM;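 also: reported values are averages (mean inhibition of CAMK2A)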
Sequence of Calcium/calmodulin-dependent protein kinase type II subunit alpha (Homo sapiens) (Q9UQM7 whole entry): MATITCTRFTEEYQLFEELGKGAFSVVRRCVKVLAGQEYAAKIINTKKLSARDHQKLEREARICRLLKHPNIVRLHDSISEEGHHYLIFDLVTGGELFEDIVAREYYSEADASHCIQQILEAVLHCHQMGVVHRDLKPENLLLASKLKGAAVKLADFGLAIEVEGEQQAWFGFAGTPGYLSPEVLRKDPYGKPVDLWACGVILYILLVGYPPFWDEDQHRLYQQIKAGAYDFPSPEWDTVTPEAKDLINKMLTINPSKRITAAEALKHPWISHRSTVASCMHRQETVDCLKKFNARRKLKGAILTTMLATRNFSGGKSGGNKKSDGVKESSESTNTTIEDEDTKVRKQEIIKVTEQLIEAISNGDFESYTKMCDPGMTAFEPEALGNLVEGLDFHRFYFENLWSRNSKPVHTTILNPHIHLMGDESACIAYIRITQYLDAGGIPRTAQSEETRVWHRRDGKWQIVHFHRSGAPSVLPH

Sequence of Calcium/calmodulin-dependent protein kinase type 1D (Homo sapiens) (Q8IU85 whole entry, looked up): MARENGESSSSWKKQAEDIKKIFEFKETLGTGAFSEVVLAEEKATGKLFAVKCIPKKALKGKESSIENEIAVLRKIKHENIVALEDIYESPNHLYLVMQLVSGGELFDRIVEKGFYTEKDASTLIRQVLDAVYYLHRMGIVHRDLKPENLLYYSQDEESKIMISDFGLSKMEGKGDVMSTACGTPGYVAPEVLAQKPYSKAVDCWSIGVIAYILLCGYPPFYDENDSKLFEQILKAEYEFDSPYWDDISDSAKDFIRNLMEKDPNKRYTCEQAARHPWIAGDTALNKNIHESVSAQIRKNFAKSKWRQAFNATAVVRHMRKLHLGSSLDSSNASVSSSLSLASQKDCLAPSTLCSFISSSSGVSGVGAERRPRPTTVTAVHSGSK
Sequence of 5'-AMP-activated protein kinase catalytic subunit alpha-1 (Homo sapiens) (Q13131 whole entry, looked up): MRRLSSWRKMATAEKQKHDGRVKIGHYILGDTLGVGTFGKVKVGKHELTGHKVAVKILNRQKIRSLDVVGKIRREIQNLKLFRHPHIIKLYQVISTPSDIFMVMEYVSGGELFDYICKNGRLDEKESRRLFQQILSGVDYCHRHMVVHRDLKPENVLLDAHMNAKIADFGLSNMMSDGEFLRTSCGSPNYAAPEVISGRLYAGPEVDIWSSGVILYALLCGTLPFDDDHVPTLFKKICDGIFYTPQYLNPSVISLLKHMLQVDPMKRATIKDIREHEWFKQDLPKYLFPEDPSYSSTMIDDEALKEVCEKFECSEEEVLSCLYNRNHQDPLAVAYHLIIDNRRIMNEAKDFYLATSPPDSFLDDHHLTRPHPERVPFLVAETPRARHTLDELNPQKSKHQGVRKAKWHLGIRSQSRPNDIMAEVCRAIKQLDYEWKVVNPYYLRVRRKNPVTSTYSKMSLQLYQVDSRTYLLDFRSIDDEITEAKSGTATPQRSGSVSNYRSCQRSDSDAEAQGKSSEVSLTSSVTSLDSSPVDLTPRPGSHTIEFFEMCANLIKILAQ
Sequence of 5'-AMP-activated protein kinase catalytic subunit alpha-2 (Homo sapiens) (P54646 whole entry, looked up): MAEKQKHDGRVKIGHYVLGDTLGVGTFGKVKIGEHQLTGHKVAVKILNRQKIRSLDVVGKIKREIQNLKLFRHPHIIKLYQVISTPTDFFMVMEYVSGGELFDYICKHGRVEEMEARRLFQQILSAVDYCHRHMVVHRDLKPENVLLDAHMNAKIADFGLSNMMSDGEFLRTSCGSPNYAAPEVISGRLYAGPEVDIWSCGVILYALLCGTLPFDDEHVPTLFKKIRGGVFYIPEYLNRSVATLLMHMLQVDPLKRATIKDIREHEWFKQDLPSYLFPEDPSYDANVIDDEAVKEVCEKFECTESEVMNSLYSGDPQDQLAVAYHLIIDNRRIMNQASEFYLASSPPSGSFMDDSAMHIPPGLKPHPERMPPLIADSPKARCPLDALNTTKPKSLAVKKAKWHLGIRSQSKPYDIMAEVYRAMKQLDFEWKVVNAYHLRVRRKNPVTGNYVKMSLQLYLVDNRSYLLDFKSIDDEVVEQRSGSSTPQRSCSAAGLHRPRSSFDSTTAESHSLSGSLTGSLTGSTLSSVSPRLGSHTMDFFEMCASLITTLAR
Sequence of Ribosomal protein S6 kinase alpha-6 (Homo sapiens) (Q9UK32 whole entry): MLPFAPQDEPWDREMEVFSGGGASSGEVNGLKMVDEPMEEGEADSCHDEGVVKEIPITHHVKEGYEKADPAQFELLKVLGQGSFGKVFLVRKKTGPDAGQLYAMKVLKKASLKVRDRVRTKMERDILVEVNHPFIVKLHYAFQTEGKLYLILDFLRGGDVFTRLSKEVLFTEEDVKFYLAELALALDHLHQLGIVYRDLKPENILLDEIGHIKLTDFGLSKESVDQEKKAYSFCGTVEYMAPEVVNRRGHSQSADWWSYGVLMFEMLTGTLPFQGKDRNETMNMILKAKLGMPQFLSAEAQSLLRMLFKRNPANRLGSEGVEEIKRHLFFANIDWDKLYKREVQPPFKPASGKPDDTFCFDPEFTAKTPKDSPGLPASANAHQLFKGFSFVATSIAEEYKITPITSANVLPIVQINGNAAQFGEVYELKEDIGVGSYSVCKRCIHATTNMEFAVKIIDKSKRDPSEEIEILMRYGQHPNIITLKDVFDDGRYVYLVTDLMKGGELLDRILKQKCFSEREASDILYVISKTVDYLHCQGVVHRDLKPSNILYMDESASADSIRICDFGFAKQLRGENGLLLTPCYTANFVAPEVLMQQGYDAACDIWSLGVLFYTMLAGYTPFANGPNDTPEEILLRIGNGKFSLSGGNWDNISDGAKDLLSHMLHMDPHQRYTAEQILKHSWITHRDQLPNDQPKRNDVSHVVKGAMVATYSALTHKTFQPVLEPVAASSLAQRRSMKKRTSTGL

Compound	inhibition [1]	inhibition [2]	inhibition [3]	inhibition [4]	inhibition [5]	inhibition [6]	inhibition [7]	inhibition [8]	inhibition [9]	inhibition [10]	inhibition [11]	inhibition [12]	inhibition [13]	inhibition [14]	inhibition [15]	inhibition [16]	inhibition [17]	inhibition [18]	inhibition [19]	inhibition [20]
NCc1ccc(-n2c(-c3nonc3N)nc3cnccc32)cc1	36.2%	5.32%	11.7%	5.18%	17.3%	3.68%	28.2%	5.3%	7.27%	6.07%	8.19%	4.91%	7.23%	4.76%	6.27%	4.11%	8.49%	2.03%	4.78%	4.91%
CN(c1ccc(NC(=O)Nc2c(Cl)cccc2Cl)cc1)c1ccnc(Nc2cccc(CS(C)(=O)=O)c2)n1	1.06%	1.73%	7.64%	5.92%	22.8%	3.73%	4.02%	2.22%	3.05%	-0.21%	3.21%	9.51%	30.2%	0.84%	9.78%	2.74%	8.66%	1.34%	-0.13%	2.56%
Fc1ccc(-c2ncn(CCCN3CCOCC3)c2-c2ccncc2)cc1	-0.21%	-0.45%	0.64%	1.89%	-4.02%	-1.19%	-1.33%	0.37%	-1.12%	0.28%	2.58%	0.22%	3.87%	1.09%	1.49%	1.32%	-0.21%	1.77%	1.54%	0.57%
NS(=O)(=O)c1ccc(Nc2cc(-c3ccc(O)c(F)c3)n[nH]2)cc1	59.5%	-0.99%	3.11%	-0.41%	3.07%	0.2%	-0.29%	0.53%	15.2%	0.54%	8.67%	2.73%	11%	0.57%	10.9%	2.75%	16.7%	-0.17%	0.78%	-4.96%
Nc1nccc(-c2c(-c3ccc(F)cc3)ncn2C2CCC(O)CC2)n1 (stereo not given)	3.39%	-2.26%	-1.85%	-3.55%	7.09%	0.34%	1.61%	3.45%	0.93%	0.71%	-1.6%	9.02%	39.9%	0.33%	1.44%	1.13%	1.19%	-2.47%	-0.75%	-3.31%
CS(=O)(=O)CCNCc1cc(-c2cc3c(Nc4ccc(OCc5cccc(F)c5)c(Cl)c4)ncnc3s2)cs1	2.5%	2.39%	1.38%	5.74%	2.6%	3.92%	6.65%	2.39%	3.88%	5.96%	3.11%	-0.49%	3.79%	1.37%	-0.77%	0.67%	4.02%	0.48%	2.27%	3.07%
O=C(Nc1n[nH]c2cc(-c3cc(F)ccc3F)ccc12)C1CC1	2.43%	2.46%	1.25%	0.34%	0.08%	2.01%	0.16%	2.72%	2.32%	3.84%	9.82%	-2.28%	-2.43%	2.17%	15.3%	3.03%	14.1%	-0.34%	1.27%	1.96%
CCS(=O)(=O)c1ccc(OC)c(Nc2ncc(-c3ccccc3Cl)o2)c1	3.92%	-0.42%	2.5%	-1.58%	-2.15%	-0.26%	-1.36%	1.54%	0.82%	-1.8%	2.95%	2.27%	1.46%	-1%	-0.58%	0.64%	-1.12%	0.68%	1.43%	2.2%
CCc1nccc2c1nc(-c1nonc1N)n2CC	0.92%	0.21%	3.23%	0.23%	9.51%	2.62%	7.73%	1%	-1.23%	-1.43%	2%	2.71%	4.47%	0.98%	4.27%	2.16%	4.53%	1.07%	1.8%	0.2%
O=C(NCC1CC1)c1ccc(-c2cccc(C(=O)NC3CC3)c2)cc1	0.61%	0.99%	0.82%	0.58%	3.1%	1.28%	1.29%	2.2%	3.29%	0.26%	1.74%	1.06%	4.26%	1.95%	0.89%	1.44%	-1.6%	0.99%	2.29%	2.2%
CN(C)CCOc1ccc(-c2cc(-c3ccc4c(c3)CCC4=NO)c(-c3ccncc3)o2)cc1	-1.99%	1.28%	0.73%	-2.26%	2.64%	1.69%	-4.66%	-1.39%	-0.8%	0.73%	0.01%	0.84%	-0.24%	-0.05%	-0.95%	-0.42%	1.46%	-0.88%	1.79%	-1.08%
Cc1ccc(NC(=O)c2ccoc2)cc1-c1ccc(C(=O)NCC2CC2)cc1	-0.14%	0.63%	0.73%	2.95%	-0.89%	7.71%	3.98%	0.17%	1.06%	-0.17%	1.09%	-0.47%	-0.78%	0%	0.43%	1.99%	0.95%	-0.63%	-1.53%	1.08%
C[C@@H](Oc1cc(-n2cnc3ccc(OC4CCN(C)CC4)cc32)sc1C(N)=O)c1ccccc1Cl	40.4%	1.16%	1.49%	2.92%	1.45%	3.29%	2.26%	5.35%	21.6%	5.98%	9.02%	22%	66.8%	27.6%	58%	37.9%	70.8%	-0.95%	3.84%	2.57%

Source: ChEMBL document CHEMBL1961873, “Compounds: GSK PKIS; Assays: Nanosyn kinase panel” (2012)
